Among the data in the supplement of paper PMC10849652 are log2 fold change values, retold here.

Targets with a hit are over-represented here; the source holds about 7,900 in all. About 0.6% of all pairs of compound and target were hits.

Chain of UniProt P19397 (P19397 whole entry, looked up): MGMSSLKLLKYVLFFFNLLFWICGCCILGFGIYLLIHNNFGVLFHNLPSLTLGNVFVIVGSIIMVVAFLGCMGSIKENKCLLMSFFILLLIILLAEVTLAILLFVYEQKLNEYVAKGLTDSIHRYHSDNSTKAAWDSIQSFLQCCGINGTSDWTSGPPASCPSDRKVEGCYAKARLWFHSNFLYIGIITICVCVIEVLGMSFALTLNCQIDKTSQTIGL
Chain of UniProt P46108 (P46108 whole entry, looked up): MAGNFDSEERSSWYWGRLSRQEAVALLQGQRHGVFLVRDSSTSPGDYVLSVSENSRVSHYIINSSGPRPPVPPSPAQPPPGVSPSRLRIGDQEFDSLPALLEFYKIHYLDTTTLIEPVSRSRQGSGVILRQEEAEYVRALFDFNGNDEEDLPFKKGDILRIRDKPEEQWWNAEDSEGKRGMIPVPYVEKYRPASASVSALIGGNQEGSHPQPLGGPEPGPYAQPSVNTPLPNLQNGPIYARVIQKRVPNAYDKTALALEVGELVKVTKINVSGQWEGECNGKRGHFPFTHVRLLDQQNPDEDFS
Chain of UniProt Q8N4S0 (Q8N4S0 whole entry, looked up): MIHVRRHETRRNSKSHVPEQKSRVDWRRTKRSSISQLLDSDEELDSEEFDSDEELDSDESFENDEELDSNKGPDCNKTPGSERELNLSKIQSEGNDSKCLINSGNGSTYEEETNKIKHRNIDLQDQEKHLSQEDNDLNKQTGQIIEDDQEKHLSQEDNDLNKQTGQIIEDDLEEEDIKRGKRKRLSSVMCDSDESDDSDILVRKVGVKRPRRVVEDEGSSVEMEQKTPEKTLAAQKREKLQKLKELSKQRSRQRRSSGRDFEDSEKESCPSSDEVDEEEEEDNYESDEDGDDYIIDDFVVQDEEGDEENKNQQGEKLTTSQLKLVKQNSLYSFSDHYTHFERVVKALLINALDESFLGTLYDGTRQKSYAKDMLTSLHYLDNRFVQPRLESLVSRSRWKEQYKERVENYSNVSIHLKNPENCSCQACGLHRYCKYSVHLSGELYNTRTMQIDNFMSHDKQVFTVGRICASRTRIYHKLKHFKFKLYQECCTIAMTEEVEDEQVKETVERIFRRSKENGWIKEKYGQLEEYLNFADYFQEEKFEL
Chain of UniProt Q96JB5 (Q96JB5 whole entry, looked up): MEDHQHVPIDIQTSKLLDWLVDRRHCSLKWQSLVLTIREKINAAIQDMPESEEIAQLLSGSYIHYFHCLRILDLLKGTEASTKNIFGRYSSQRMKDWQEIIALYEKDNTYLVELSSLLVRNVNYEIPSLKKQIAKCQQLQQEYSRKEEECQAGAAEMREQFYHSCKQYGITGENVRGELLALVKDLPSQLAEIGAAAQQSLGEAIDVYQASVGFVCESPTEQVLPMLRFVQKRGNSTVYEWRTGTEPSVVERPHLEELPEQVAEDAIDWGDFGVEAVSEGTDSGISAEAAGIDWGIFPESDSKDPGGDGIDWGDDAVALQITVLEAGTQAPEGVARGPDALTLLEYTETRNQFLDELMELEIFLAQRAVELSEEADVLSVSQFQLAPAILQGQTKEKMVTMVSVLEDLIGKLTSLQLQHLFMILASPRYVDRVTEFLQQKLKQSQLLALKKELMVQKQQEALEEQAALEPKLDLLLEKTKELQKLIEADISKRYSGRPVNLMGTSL
Chain of UniProt O14578 (O14578 whole entry, looked up): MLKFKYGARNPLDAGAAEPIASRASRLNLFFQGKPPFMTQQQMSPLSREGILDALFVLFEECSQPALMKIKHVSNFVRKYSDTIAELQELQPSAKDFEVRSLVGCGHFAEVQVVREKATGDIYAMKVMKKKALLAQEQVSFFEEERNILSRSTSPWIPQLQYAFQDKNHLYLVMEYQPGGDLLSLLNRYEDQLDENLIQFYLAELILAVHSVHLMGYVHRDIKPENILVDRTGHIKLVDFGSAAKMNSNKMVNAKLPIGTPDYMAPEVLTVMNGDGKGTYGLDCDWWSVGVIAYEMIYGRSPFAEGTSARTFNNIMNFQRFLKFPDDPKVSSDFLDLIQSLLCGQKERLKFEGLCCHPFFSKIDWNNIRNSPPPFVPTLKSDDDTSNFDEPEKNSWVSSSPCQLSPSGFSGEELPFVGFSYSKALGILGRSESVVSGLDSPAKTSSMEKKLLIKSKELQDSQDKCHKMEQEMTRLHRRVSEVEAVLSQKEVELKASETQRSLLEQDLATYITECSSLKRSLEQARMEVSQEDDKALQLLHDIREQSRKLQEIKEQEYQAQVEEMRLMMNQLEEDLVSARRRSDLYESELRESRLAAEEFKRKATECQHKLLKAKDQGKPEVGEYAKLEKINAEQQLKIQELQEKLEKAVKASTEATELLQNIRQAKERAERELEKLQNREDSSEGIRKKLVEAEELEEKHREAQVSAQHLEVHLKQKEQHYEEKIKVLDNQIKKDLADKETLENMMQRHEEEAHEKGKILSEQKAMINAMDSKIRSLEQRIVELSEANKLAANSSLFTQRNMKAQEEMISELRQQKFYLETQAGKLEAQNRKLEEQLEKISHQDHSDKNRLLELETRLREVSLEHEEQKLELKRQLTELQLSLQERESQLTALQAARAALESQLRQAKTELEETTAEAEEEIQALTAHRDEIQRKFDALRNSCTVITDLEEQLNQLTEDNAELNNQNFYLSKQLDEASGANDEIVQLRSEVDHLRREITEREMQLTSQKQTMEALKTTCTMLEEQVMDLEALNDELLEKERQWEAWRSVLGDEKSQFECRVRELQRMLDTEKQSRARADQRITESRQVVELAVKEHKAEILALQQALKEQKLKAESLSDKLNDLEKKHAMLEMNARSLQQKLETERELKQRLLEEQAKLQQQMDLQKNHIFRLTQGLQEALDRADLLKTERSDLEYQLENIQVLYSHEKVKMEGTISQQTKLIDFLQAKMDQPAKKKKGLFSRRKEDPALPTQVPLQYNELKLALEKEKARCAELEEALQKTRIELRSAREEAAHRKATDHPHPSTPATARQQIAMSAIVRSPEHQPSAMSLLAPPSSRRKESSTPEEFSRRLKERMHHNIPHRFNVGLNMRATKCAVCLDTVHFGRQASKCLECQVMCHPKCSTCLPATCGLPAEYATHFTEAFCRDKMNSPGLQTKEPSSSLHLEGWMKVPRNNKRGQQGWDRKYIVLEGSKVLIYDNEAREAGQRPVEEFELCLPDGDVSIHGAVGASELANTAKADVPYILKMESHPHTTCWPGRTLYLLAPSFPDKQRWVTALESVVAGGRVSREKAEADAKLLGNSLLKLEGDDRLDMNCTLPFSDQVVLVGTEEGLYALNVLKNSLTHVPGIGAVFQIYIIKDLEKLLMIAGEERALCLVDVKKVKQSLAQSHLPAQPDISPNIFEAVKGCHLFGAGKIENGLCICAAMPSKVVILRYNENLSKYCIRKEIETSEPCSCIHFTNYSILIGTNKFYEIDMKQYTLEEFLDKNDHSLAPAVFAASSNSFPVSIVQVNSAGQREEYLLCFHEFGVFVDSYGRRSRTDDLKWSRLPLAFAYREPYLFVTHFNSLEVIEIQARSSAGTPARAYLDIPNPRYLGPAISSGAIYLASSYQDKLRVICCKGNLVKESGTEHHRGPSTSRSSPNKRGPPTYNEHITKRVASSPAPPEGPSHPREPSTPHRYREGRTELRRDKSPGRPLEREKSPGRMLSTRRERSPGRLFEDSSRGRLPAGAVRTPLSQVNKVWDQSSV
Chain of UniProt Q9UNS2 (Q9UNS2 whole entry, looked up): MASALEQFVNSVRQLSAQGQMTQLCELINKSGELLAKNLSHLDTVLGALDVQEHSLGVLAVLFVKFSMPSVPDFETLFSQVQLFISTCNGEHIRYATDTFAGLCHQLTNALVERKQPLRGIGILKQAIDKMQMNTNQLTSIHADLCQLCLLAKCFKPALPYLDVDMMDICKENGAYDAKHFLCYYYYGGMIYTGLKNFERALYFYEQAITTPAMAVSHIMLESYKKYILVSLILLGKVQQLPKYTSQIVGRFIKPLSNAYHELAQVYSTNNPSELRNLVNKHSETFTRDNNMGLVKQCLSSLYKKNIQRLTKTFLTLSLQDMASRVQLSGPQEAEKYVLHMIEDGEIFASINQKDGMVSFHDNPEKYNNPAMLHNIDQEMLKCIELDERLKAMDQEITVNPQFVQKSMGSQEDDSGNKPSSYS
Chain of UniProt Q7KZN9 (Q7KZN9 whole entry, looked up): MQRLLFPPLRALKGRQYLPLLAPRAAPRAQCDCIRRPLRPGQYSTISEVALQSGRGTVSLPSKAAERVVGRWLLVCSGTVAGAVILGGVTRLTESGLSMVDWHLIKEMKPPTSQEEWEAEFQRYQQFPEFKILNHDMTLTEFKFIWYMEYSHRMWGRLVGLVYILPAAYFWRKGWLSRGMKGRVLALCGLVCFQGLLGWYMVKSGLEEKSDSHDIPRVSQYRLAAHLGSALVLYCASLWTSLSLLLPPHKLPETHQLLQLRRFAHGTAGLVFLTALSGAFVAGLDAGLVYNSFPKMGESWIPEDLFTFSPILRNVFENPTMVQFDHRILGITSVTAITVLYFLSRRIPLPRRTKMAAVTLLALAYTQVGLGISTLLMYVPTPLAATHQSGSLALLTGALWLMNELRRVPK
Chain of UniProt Q16630 (Q16630 whole entry, looked up): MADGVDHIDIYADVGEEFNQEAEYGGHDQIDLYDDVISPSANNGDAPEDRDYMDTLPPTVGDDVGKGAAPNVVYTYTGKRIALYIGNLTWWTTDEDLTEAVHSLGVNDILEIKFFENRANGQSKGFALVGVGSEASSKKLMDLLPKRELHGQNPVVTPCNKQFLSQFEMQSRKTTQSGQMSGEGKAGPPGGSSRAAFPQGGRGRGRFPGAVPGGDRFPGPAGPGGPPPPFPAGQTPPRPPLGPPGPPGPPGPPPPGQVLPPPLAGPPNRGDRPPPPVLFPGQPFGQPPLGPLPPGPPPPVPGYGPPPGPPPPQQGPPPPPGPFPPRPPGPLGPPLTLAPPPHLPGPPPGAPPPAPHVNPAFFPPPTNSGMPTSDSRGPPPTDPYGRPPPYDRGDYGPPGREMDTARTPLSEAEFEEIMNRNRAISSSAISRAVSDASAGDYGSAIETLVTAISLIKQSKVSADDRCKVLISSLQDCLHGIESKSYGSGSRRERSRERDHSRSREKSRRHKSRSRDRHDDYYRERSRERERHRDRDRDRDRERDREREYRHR

Compound in the experiment: c1cn2cc(-c3ccc4cn[nH]c4c3)nc(Nc3ccc(N4CCOCC4)cc3)c2n1 [entospletinib]
Kind of experiment: log2 fold change, soluble protein after heating vs DMSO (PISA); higher = thermal stabilisation; K562 cells, 10 uM, 30 min; active = over 0.2 and 3.5 SD of the protein, either way, in both replicates (recomputed). Summed up:
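K562 cells at 2×10^6 cells/mL were given 10 μM compound for 30 min. Aliquots then went through 3 min of heating across 48°C-58°C, were pooled, and were extracted in PBS with 0.5% NP-40 at 4°C, and the supernatant after 21,000xg for 90 min was quantified by TMTpro 16plex LC-MS/MS with channel sums equalised. Thermal stability relative to control samples, from duplicates, is given as log2 fold change.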
On to CCDC82 (UniProt Q8N4S0), for which the log2 fold change is 0.021 (inactive).

Regarding COG2 (UniProt Q14746), the log2 fold change is -0.103 (inactive).

For the target COX15 (UniProt Q7KZN9), the log2 fold change is -0.169 (inactive).

For the target CHCHD1 (UniProt Q96BP2), the log2 fold change was -0.004 (inactive).

As for CDK5RAP1 (UniProt Q96SZ6), the log2 fold change is 0.03 (inactive).

As for CLINT1 isoform 3 (UniProt Q14677), the log2 fold change is 0.111 (inactive).

With COCH (UniProt O43405), the log2 fold change was -0.012 (inactive).

As to COPS3 isoform 2 (UniProt Q9UNS2), the log2 fold change was 0.135 (inactive).

With COX7C (UniProt P15954), the log2 fold change is -0.074 (inactive).

Turning to COX7B (UniProt P24311), the log2 fold change was 0.005 (inactive).

Regarding CSK (UniProt P41240), the log2 fold change is 0.013 (inactive).

Turning to CEPT1 (UniProt Q9Y6K0), the log2 fold change was 0.033 (inactive).

With CCDC59 (UniProt Q9P031), the log2 fold change was 0.002 (inactive).

Regarding CERT isoform 3 (UniProt Q9Y5P4), the log2 fold change is 0.019 (inactive).

CRK (UniProt P46108): the log2 fold change is -0.022 (inactive).

As for CDK17 isoform 2 (UniProt Q00537), the log2 fold change is 0.067 (inactive).

For the target COQ9 (UniProt O75208), the log2 fold change is -0.022 (inactive).

In the case of CD53 (UniProt P19397), the log2 fold change is 0.073 (inactive).

Regarding CPSF6 isoform 2 (UniProt Q16630), the log2 fold change was 0.064 (inactive).

With CLUH (UniProt O75153), the log2 fold change is 0.06 (inactive).

As for CBX5 (UniProt P45973), the log2 fold change was 0.01 (inactive).

For CNOT2 (UniProt Q9NZN8), the log2 fold change is -0.012 (inactive).

Regarding CIT isoform 4 (UniProt O14578), the log2 fold change is -0.168 (inactive).

As for CNOT7 (UniProt Q9UIV1), the log2 fold change is 0.122 (inactive).

CLCN7 (UniProt P51798): the log2 fold change is -0.007 (inactive).

As to CDK11B (UniProt P21127), the log2 fold change was 0.14 (inactive).

Regarding CASP3 (UniProt P42574), the log2 fold change is 0.044 (inactive).

As for CDC42SE1 (UniProt Q9NRR8), the log2 fold change is 0.141 (inactive).

As to CAD (UniProt P27708), the log2 fold change is -0.089 (inactive).

On to CNN3 (UniProt Q15417), for which the log2 fold change is -0.022 (inactive).

Take CNOT1 (UniProt A5YKK6): the log2 fold change is 0.014 (inactive).

With CDC25B isoform 4 (UniProt P30305), the log2 fold change was -0.013 (inactive).

Regarding CASP2 (UniProt P42575), the log2 fold change is -0.004 (inactive).

As to CDK5RAP3 isoform 4 (UniProt Q96JB5), the log2 fold change was -0.057 (inactive).

On to CLUH, A0A494C0R8, for which the log2 fold change is 0.119 (inactive).

In the case of CSNK1D (UniProt P48730), the log2 fold change is 0.109 (inactive).

Take CDC37L1 (UniProt Q7L3B6): the log2 fold change is 0.042 (inactive).

CALCOCO2 isoform 4 (UniProt Q13137): the log2 fold change was 0.005 (inactive).
